# How the values were obtained:
# Assay in all cases: PBM binding z-score (relative to random genomic background probes); higher = stronger binding; sequences stand for … in GC…GCGATTGACAGCGTAGAATGAAGG
# [1] = system: PPARg:RXRa DBDmut IVT, anti-RXR (DBD mutation: RXRa K156A/R161A, NR concentration 270 nM, RXRa partner concentration 90 nM)
# Procedure, shortened: (§1)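 Ligand-free nuclear receptor dimers were applied to custom Agilent 4×180K protein-binding microarrays whose double-stranded probes carried direct-repeat seeds, single-nucleotide variants, half-site ablations and random human genomic background sequences in 34-nt variable regions. Incubation lasted 1 h. Binding z-scores were computed against the random background probes from regression-normalized fluorescence.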
# [2] = system: PPARg:RXRa IVT, anti-PPARg (NR concentration 270 nM, RXRa partner concentration 90 nM)
# Procedure, shortened: as §1
# [3] = system: PPARg DBDmut:RXRa IVT, anti-PPARg (DBD mutation: PPARg1 K132A/R137A, NR concentration 270 nM, RXRa partner concentration 90 nM)
# Procedure, shortened: as §1
# [4] = system: PPARg DBDmut IVT, anti-PPARg (DBD mutation: PPARg1 K132A/R137A, NR concentration 270 nM)
# Procedure, shortened: as §1
# [5] = system: PPARg homodimer (NR concentration 180 nM)
# Procedure, shortened: as §1
# [6] = system: PXR:RXRa (NR concentration 270 nM, RXRa partner concentration 90 nM)
# Procedure, shortened: as §1
# [7] = system: PXR homodimer (NR concentration 270 nM)
# Procedure, shortened: as §1
# [8] = system: RARa:RXR (NR concentration 270 nM, RXRa partner concentration 90 nM)
# Procedure, shortened: as §1
# [9] = system: RARa homodimer (NR concentration 270 nM)
# Procedure, shortened: as §1
# [10] = system: RARb:RXRa (NR concentration 270 nM, RXRa partner concentration 90 nM)
# Procedure, shortened: as §1
Sequence,PBM binding z-score [1],PBM binding z-score [2],PBM binding z-score [3],PBM binding z-score [4],PBM binding z-score [5],PBM binding z-score [6],PBM binding z-score [7],PBM binding z-score [8],PBM binding z-score [9],PBM binding z-score [10]
ATACCAAGGTGATCGTGACGTCGTTGATACTAAC,0.791,1.2,0.681,0.866,0.477,0.0619,0.0409,0.447,0.899,0.752
CGTCCGAGGTCAGAGAGGTCAGTGAATGCCGAGT,3.24,4.09,-0.171,-0.203,4.74,6.53,12.4,5.71,0.718,5.23
TCGAGTAGGATACCAATGGGGCATTCAGCTTTCT,1,-0.141,-0.244,-1.29,-1.04,-0.677,-0.988,-1.18,-1.27,-0.402
CAGCCTACGTCAGGGCCAGTATAGGAGGAACGTT,-0.745,-0.587,-0.356,-0.405,-0.116,-0.512,-0.548,0.00174,-0.296,-0.405
CAAACTAAGTCAAAGGTCAAAGTCGAGCCAACCA,3.49,6.79,1.69,2.86,5.3,6.14,2.15,7.85,3.31,4.95
ATCTATAGGTAAAGTTCAGTGAAAGATCGATAGA,1.31,1.74,1.49,1.19,1.41,1.99,1.33,1.21,1.04,2.62
ACTCGGAGGACAAAGGTCAGAGCTACGCCAGTGA,0.692,3.72,0.709,0.127,3.04,3.91,0.0188,5.19,2.21,4.44
ATTGAAAGGTCGAGGTGAGTATAGAGAAAGGGAA,0.763,2.77,1.27,1.65,2.49,2.7,0.738,3.64,1.83,4.28
ATCTCTAGGTAAAAGTTCAGTAAATCCCGAGGAT,1.87,3.76,1.75,1.54,1.88,1.8,1.71,1.47,1.92,2.41
TCTTGTAGATCAGAGGTTAAGAAAGCCGAAGCCT,1.58,2.04,0.138,0.179,0.818,0.951,-0.359,1.48,-0.453,0.915
CCAGACAGGAGAAAGGTAACTCAGTCTGGTACGC,0.0518,-0.161,-0.761,-0.621,0.229,-0.00799,0.153,0.168,0.262,0.234
AATTCAGGGTCATCGTAGGCCAGAGTACGCACAG,3.42,4.57,2.45,3.09,2.85,5.49,1.43,5.54,1.45,4.45
GCTAATTGGTCAGTAAAAGGTCACACACCGGTCG,1.17,3.09,0.371,1.23,3.29,4.83,1.25,5.26,2.18,4.66
CCAGACAGGTGAAAGGTGACTCAGTCTGGTACGC,2.4,3.47,0.243,-0.992,1.3,1.85,0.0178,2.91,0.796,1.96
AGAATGAGGTTATACGTAGATCAGCGAAGAAAGT,3.8,2.33,0.885,1.06,1.02,0.953,0.44,1.55,-0.289,1.23
TCGAGTAGGTTAGGGGCATTTAGAATGGCGTCGA,2.14,1.43,-0.441,-0.569,0.734,0.534,0.61,0.611,0.362,0.962
CCGACTGGGGCAGAAAGGGTACCATACCATCCGG,0.57,0.77,-0.394,-1.37,-0.287,-0.615,-0.768,-0.429,-0.298,0.605
GCGACTGGTGCAAAGCAGGTTACCATAAGGTTGG,-0.384,0.329,-0.718,-1.22,-0.73,-0.0682,-0.682,0.163,-1.27,-0.0547
TATACAGGGTCAAAGGCCTGAGTACGAATGTCGA,2.08,4.32,3.81,3.06,4.01,3.86,0.321,5.15,1.29,4.2
CGTCCAAGGTCATCGGAGGTCAGTGAAGACAGAT,3.14,4.14,0.99,1.08,6.99,7.33,7.36,6.63,3.02,5.5
GCTAGCAGGCCACTTGGGTCACTCAATGACGGGC,1.43,1.32,-1.04,-0.967,-0.431,0.269,-0.237,0.575,-0.207,1.34
ACTATTAGTTGACTTAGGGCAGCCGATACGACGC,0.0635,0.0175,1.35,0.429,-0.15,-0.251,-0.115,-0.045,0.705,0.758
CGAACTAGGTCAGAACAGGACAGTGAGGGATGAT,7.05,7.16,2.36,0.0779,0.578,0.829,0.211,1.06,0.238,2.94
TCTTGTAGATCACGCAGGTTAAGAAAGCCTGAGT,2.2,1.64,0.55,0.645,0.083,0.585,0.000906,0.685,0.00384,0.386
